Screens deposited in PubChem by National Center for Advancing Translational Sciences (NCATS).
Most compounds without a hit are left out; they make up all but 7.3% or so of the library.
VP16 counter: inhibits Gal4-VP16 luciferase reporter, ROR gamma counter-screen; Drosophila S2 Gal4-VP16 UAS-luciferase, luminescence, 20 h; Potency, µM (top dose mostly 53.6 µM), for inactives: at the highest dose activity, negative = inhibition, actives largely listed as inhibitors; hit rate 3.5% among 310,000;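 further: Gal4-VP16 expression switched on by copper sulfate through the metallothionein promoter; nearly all actives have a fitted effect of over 50% in size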
RORgamma inh: blocks mouse ROR gamma transcriptional activity; Drosophila S2 Gal4-RORgamma UAS-luciferase reporter, 20 h; AID 2551; P51450; Potency, µM (top dose mostly 53.6 µM), for the others: at the top dose activity change, negative = inhibition, most hits filed as inhibitors; hit rate 5.4% among 310,000; further: nearly all actives have a fitted effect of over 60% in size
Target sequence (P51450 whole entry, looked up, the tested form may be a part): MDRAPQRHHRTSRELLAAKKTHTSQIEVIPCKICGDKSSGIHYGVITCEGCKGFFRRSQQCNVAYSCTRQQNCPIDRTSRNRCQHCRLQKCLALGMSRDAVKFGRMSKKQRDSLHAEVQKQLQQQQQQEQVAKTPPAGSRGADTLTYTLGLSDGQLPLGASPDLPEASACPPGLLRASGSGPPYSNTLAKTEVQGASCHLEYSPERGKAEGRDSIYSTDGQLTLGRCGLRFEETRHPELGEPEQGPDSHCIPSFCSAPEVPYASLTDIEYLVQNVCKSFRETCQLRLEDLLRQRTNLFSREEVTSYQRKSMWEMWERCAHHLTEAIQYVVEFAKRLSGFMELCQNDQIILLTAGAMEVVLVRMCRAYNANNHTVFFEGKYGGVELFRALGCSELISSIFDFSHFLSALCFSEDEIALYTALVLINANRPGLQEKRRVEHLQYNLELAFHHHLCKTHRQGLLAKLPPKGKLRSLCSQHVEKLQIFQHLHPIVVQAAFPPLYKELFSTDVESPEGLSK
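Read-out: Photinus luciferase luminescence; inhibitors lower reporter signal. Insect Schneider cells with Gal4-ROR gamma fusion under metallothionein promoter, UAS reporter; 700 uM final copper sulfate induction, 20 hr, ambient temperature.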
Tau fluor counter: counter-screen for tau fibril formation inhibitors; tau K18 P301L Alexa594 fluorescence, heparin fibrillization; Potency, µM (doses to about 57.7 µM), inactives show at the highest dose activity change, negative = decrease; hit rate 0.93% among 280,000; AID 1463; further: nearly all actives have a fitted effect of over 55% in size
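Human K18 P301L tau (15 uM unlabeled plus 0.24 uM Alexa 594-labeled, final) in 100 mM sodium acetate pH 7 was mixed with compound and 20 uM heparin and incubated 6 hr at 37 C.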
Tau ThT inhib: blocks human tau fibril formation measured by thioflavin T; P10636; recombinant tau K18 P301L, heparin-induced fibrillization, ThT fluorescence; Potency, µM (series often up to 57.4 µM), inactives show at the top dose activity, negative = inhibition, most hits filed as inhibitors; hit rate 2.1% among 270,000; further: nearly all actives have a fitted effect of over 55% in size
Target sequence (P10636 561-689 P618L limits assumed): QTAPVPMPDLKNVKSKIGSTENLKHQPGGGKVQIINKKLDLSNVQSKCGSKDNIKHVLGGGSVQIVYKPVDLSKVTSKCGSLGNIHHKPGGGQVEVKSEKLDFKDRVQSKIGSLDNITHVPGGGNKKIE
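ThT emission at 510 nm, taken 1 hr after adding 30 uM dye, quantifies aggregates formed when 20 uM heparin acts on human tau K18 P301L for 6 hr at 37 C.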
Tau fibril FP: blocks human tau fibril formation measured by polarization | P10636 | K18 P301L tau heparin fibrillization, Alexa594 FP, 6 h | Potency, µM (series often up to 57.7 µM), without a hit: at the top dose activity, negative = inhibition, actives largely listed as inhibitors | hit rate 0.39% among 280,000; further: nearly all actives have a fitted effect of over 55% in size
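Human K18 P301L fragment (15 uM unlabeled plus 0.24 uM Alexa 594-labeled) in 100 mM sodium acetate pH 7 with compound, aggregation induced by 20 uM heparin for 6 hr at 37 C. ThT (30 uM) added for 1 hr, then Alexa 594 FP read.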
Starred values were filed as active, the others as inactive; ? = inconclusive; · = no result given; [ ] = another dose, or the depositor's remark. The call rests on the fitted dose curve; in most records, active means well fitted curve in the direction sought with a large enough effect; inconclusive means small, poorly fitted or top-dose-only effect, or another doubt; inactive means no such curve, though single readings can be large; an effect the other way counts as inactive or inconclusive. On the % scale 0 is the no-effect control and ±100 the full control effect; potency means the concentration at half of the fitted maximal effect.

SMILES | VP16 counter | RORgamma inh | Tau fluor counter | Tau ThT inhib | Tau fibril FP
CN(C)c1ccc(CNC(=O)c2sc3ncccc3c2-n2cccc2)cc1 | · | · | -22% | -13% | 2%
CCC1=NN(C(=O)COc2ccccc2C)C(O)(c2ccncc2)C1 (configuration not stated) | ? | 4µM* | 10% | 2% | 6%
O=C(NC(=S)Nc1ccccc1O)c1cccnc1 | ? | 11µM* | · | · | ·
Cc1cc(C)nc(-n2nc(C)cc2NC(=O)CN2CCC(C)CC2)n1 | ? | ? | -4% | -10% | 10%
CCC(CC)c1nnc(NC(=O)c2ccc([N+](=O)[O-])cc2)s1 | ? | -11%[10 µM] | -10% | -16% | 14%
N#C/C(=C(/O)CCl)c1nnc2n1CCCCC2 | -27% | ? | -10% | -13% | -3%
CCOC(=O)c1sc(SCC(=O)Nc2ccc(N(C)C)cc2)nc1N | -25% | -44% | ? | 14µM* | 8%
CCOC(=O)C(=O)Nc1cc(C)nn1-c1nc2ccccc2[nH]1 | -8% | -34% | -15% | -12% | 7%
Cc1ccc(O)c(C(=O)CC(=O)c2cccc(F)c2)c1 | 7.1µM* | 7.9µM* | -27% | ? | -10%
Cc1cc(C)cc(N=c2c([N+](=O)[O-])nn(-c3ccc4c(c3)OCCO4)n2O)c1 | 1%[10 µM] | ? | ? | ? | ?
CCN(CC)c1ccc(NC(=O)CCS(=O)(=O)c2ccc3c(c2)oc(=O)n3C)c(C)c1 | · | · | -7% | 0% | -6%
COC(=O)c1ccc(CNC(=O)Cn2nnnc2CN(C)C(C)C)cc1 | -5% | ? | · | · | ·
Cc1c(Cl)cccc1-n1nnc(-c2nc(-c3ccc4c(c3)OCO4)no2)c1C | · | · | -18% | 4% | -17%
COc1ccccc1/C=N/NC(=O)c1ccc(-c2ccccc2)cc1 | ? | 11µM* | -17% | ? | -8%
COc1ccc(-c2cn3nc(SCC(=O)Nc4cccc(C)c4C)ccc3n2)cc1 | · | · | -4% | -18% | -7%
Cc1ccc2nc3c(cc(C#N)c(=O)n3-c3nnc(SCc4ccccc4)s3)c(=O)n2c1 | · | · | -25% | 14% | 0%
Cc1cccc(NC(=S)NCCc2ccccn2)c1 | ? | ? | -14% | -9% | -15%
COc1ccc(Sc2cc(C(F)(F)F)nc(-c3ccccn3)n2)cc1 | 11µM* | 4µM* | -5% | -4% | -7%
O=C(Cc1ccccc1)NCCc1cccc(Cl)c1 | -20% | ? | -6% | 4% | 5%
Cc1cccc(/N=C/c2nc(-c3ccccc3Br)oc2O)n1 | -1% | -44% | ? | ? | -10%
CCc1nnc(NC(=O)c2ccc(S(=O)(=O)N3CCc4ccccc4C3)cc2)s1 | -7% | -13% | -6% | -3% | -6%
COc1ccc(/C=C2/SC(=S)NC2=O)cc1OCc1ccccc1 | 18µM* | ? | · | · | ·
O=C(O)C1CCCCC1C(=O)NCCc1cccc(Cl)c1 (configuration not stated) | -14% | 1% | 0% | -3% | -4%
NC(=S)n1[nH]c(-c2ccc([N+](=O)[O-])cc2)c(N=Nc2ccc(Cl)cc2)c1=O | ? | 0.4µM* | ? | 4µM* | 9%
COc1ccc2cc3c(N)nn(C(=O)Cc4c[nH]c5ccccc45)c3nc2c1 | -23% | ? | 20µM*[quencher] | · | 3%
SMILES | VP16 counter | RORgamma inh | Tau fluor counter | Tau ThT inhib | Tau fibril FP
O=C1/C(=C/c2cccc([N+](=O)[O-])c2)CCc2ccccc21 | ? | ? | ? | 25µM* | -3%
CCCCNC(=S)Nc1ccc([N+](=O)[O-])cc1 | 2% | -14% | ? | -12% | -13%
C=CCOC(=O)C1=C(C)NC(SCC(=O)Nc2nccs2)=C(C#N)C1c1cccs1 (configuration not stated) | ? | ? | 16µM*[quencher] | ? | -14%
CCOC(=O)c1ccc(NC(=O)c2nc[nH]c2C(=O)N[C@@H](Cc2ccccc2)C(=O)OC(C)(C)C)cc1 | 7.1µM* | 2.8µM* | ? | ? | ?
CCc1nnc(NC(=O)c2cc(-c3ccccc3)nn2-c2ccccc2)s1 | ? | 10µM* | -5% | -19% | -12%
Cc1c(Cl)cccc1NC(=S)NC(=O)CCN1C(=O)c2ccccc2C1=O | ? | 16µM* | -3% | 5% | -6%
O=C(CCc1ccccc1)NC(=S)Nc1cc(C(F)(F)F)ccc1N1CCOCC1 | ? | 7.1µM* | -26% | -8% | -2%
COc1ccc(/C=N\Nc2ccc([N+](=O)[O-])cc2[N+](=O)[O-])c(C(=O)O)c1OC | -17% | 11% | -29% | 14µM* | -7%
COC(=O)CCCC1=CC2=CC(=O)C(C)(OC(=O)c3cccs3)C(=O)C2=CN1C1CCCC1 (configuration not stated) | 2% | 5% | -17%[11.6 µM] | 25µM* | ?
O=C(N/N=C/c1cccc(F)c1)c1ccc(Cl)cc1 | -6% | ? | -8% | -12% | -12%
C/C(=N\NC(=S)NC1CCCCC1)c1cccc(Br)c1 | 1µM* | 2.2µM* | -14% | -14% | -3%
COc1ccc(C(=O)Nc2ccc(OCc3cc(=O)n4ccccc4n3)cc2)cc1 | · | · | -11% | ? | ?
COc1ccc(OC)c(-c2csc(NC(=O)Cc3ccccc3OC)n2)c1 | 2% | 29% | · | · | ·
CC1(C)Cc2c(sc3ncnc(NNC(=S)NCc4ccccc4)c23)CO1 | 3.2µM* | 2.2µM* | ? | -14% | 7%
CCCCOC(=O)c1ccc(-c2ccc(/C=N/NC(=S)NCC)o2)cc1 | 2.5µM* | 0.35µM* | -20% | ? | -7%
Nc1nc(C(=O)N2CCOCC2)nn1S(=O)(=O)c1ccc(Cl)cc1 | 1% | -23% | 11% | 8% | 9%
C=CCc1cccc(/C=N/NC(=O)C[n+]2ccccc2)c1O | -11% | ? | · | · | ·
Cn1ccc(-c2ccccc2)n1 | -4% | -4% | 2% | -5% | 6%
Cc1cc(=O)[nH]c(-n2nc(C)c(Oc3ccccc3O)c2C)n1 | 11µM* | 4.5µM* | -3% | -11% | -8%
COc1ccc(C(=O)CN2C(=O)c3ccccc3S2(=O)=O)cc1 | ? | 5.6µM* | -17% | -10% | -5%
Cc1cc(C)c(CSc2ncc(-c3ccc([N+](=O)[O-])cc3)[nH]2)c(C)c1 | 7.1µM* | 10µM* | 6.3µM*[quencher] | 5µM* | -10%
COc1ccccc1CNc1ncnc2ccc(-c3ccc(N(C)C)cc3)cc12 | 3% | -3% | 10µM*[quencher] | 11µM* | ?
C=CCNC(=O)c1nc2ccccc2s1 | -28% | 22% | 16% | 21% | 10%
C/C(=N\NC(=S)Nc1cccc(C)c1)c1ccccc1 | 7.9µM* | 1.1µM* | ? | ? | 8%
O=[N+]([O-])/C(C(Cl)=C(Cl)Cl)=C(/NC1CC1)Sc1ccccc1 | 19% | 7% | -18% | ? | ?
COc1ccc(NC(=O)c2cccnc2Nc2ccc(OC)cc2)cc1 | -7% | 37% | 14µM*[quencher] | ? | ?
c1ccc2nc(-c3nc4ccccc4o3)ccc2c1 | 10µM* | -3% | -10% | ? | 0%
CC(C)(CN1CCOCC1)NS(=O)(=O)c1ccccc1 | -4% | 7% | · | · | ·
